The record followed here is PubChem BioAssay AID1778 (Sanford-Burnham Center for Chemical Genomics, 2009).

SMILES strings stand for the structures. Where “and” joins values, the source holds several entries; their conditions need not be identical. Equal values may be shown once. The whole screen tested about 290,000 compounds, of which about 260 (0.09%) were called active. This excerpt belongs to a sample that is enriched for actives. Entries with a potency or affinity are not part of this list. Values without a mark were called inactive. Rule as the data show it: active = inhibition above about 50%; inactive = the rest.

Kappa-type opioid receptor (Homo sapiens), sequence (P41145 whole entry, looked up): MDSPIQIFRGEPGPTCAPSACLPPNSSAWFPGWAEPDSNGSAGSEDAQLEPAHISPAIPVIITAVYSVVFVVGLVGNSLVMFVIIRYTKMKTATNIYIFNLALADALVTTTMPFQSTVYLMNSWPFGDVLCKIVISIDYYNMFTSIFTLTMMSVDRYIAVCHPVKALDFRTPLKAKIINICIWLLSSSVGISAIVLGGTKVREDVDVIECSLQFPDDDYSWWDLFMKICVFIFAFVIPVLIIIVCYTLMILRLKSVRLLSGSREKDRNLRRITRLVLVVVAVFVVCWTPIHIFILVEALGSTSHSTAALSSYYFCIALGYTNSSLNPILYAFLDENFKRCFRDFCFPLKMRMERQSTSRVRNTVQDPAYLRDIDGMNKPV

The test concerns the target Kappa-type opioid receptor (Homo sapiens) (UniProt P41145). The test can be described thus: kappa opioid receptor blockers – cell-based, luminescence, uHTS (AID 1778). Particulars: KOR beta-arrestin recruitment, antagonist mode, stronger effect = higher value; at 10 µM unless noted.
What is called inhibition is the change of the read-out against control, counted positive when it falls. Take `CC(=O)c1cc2c(ccc3ccccc32)oc1=O`: the inhibition was -8.6%. The same measure for `COc1ccc(CC(=O)Nc2ccc(C(C)=O)cc2)cc1`: -81.9% [at 20 µM]; for `Oc1ccc(Nc2ccnc3cc(Cl)ccc23)cc1`: 25.2%. Turning to `O=C(CN1CCN(c2ccc(F)cc2)CC1)OCc1ccccc1`, the inhibition was 21.3%. Under `Cc1cc(C(=O)Nc2ccc(Br)cc2)cs1` stands 9.2%; under `C/C(=N/NC(=O)c1ccccn1)c1ccncc1`, -12.4%. The same measure for `CCN(CC)c1cc(NCCO)c([N+](=O)[O-])c2nonc12`: -13.9%; for `CC(C)Cc1nc2oc3c(Cl)ncnc3c2c2c1CCC2`: 32.2%; for `CC(=O)N1N=C(c2ccccc2)CC1c1cccc([N+](=O)[O-])c1` (stereo not given): -7% [at 20 µM]. Under `O=[N+]([O-])c1ccccc1OC/C(=N\O)c1ccccc1` stands 13.6%. `O=C(Nc1ccc(N2CCOCC2)c([N+](=O)[O-])c1)c1ccco1`: the inhibition is 11.4%.

Take `C=CCn1c(O)c(N=NC(=S)Nc2ccc(OC)cc2)c2ccccc21`: the inhibition is 44.9%. Under `O=[N+]([O-])c1ccccc1S(=O)(=O)Nc1ncccn1` stands -24.4%. The same measure for `CC1(C)CC(=O)c2cc(OCC(=O)NCCN3CCOCC3)ccc2O1`: -16.7%. As for `CC(=O)OCCCNc1cc(Sc2nc3ccccc3s2)c2nonc2c1[N+](=O)[O-]`, the inhibition is -22.9%. With `O=S(=O)(Nc1cccc2cccnc12)c1ccccc1`, the inhibition was 99.6% (active). Take `COc1ccc(C(=O)/C=C/C(=O)N(Cc2ccccc2)C(C(=O)NC2CCCCC2)c2ccncc2)c(O)c1` (stereo not given): the inhibition is 9.1%. Under `C(=N\Nc1nc(-c2ccccn2)nc2ccccc12)/c1ccccc1` stands 76.2% (active); under `COc1ccc(N=Nc2nc(-c3ccccc3)c(-c3ccccc3)[nH]2)cc1`, 28.4%; under `COc1ccc(N(CC(=O)Nc2ccc(S(=O)(=O)N3CCOCC3)cc2)S(=O)(=O)c2ccccc2)cc1`, -0.6%.

For the compound `Nc1ccc(N=Nc2ccccc2)c2cccnc12`, the inhibition is -4.3%. Consider `Oc1[nH]c(N=C2N=c3ccccc3=N2)c2ccccc12`, for which the inhibition is 59.4% (active). The same measure for `CCN(CC)S(=O)(=O)c1cc(OC)ccc1N=Nc1ccc(O)c2ncccc12`: -5.1%; for `Clc1ccc(SCc2cc(N3CCOCC3)nc(-c3ccccn3)n2)cc1`: 10.2%. Under `CC(C)C(=O)OCC(=O)NCc1ccccc1Cl` stands -7.3%; under `CCOC(=O)c1cc2c(ccc3ccccc32)oc1=O`, -26.8% [at 20 µM]; under `CCOc1ccccc1N(C(=O)c1snc(C(N)=O)c1N)C(C(=O)NC1CCCC1)c1cccs1` (stereo not given), -14.9%. The same measure for `O=C(Oc1ccc(Cl)c2cccnc12)c1ccco1`: 6.4%. In the case of `O=C(C#Cc1ccccc1)c1cccc([N+](=O)[O-])c1`, the inhibition is -9.6%. Under `COc1ccc(-c2nn(CCC(=O)O)cc2/C=C/C(=O)O)cc1[N+](=O)[O-]` stands 2.1%; under `CC(=O)OCCNc1cc(SC(C)C)c2nonc2c1[N+](=O)[O-]`, -32.5%.

Take `C/C(=N\NC(=O)c1ccccn1)C12CC3CC(CC(C3)C1)C2`: the inhibition was -17.6%. Turning to `COc1ccc(OCCSc2nnc(C)n2-c2ccccc2)cc1`, the inhibition is -14.2%. The same measure for `CN1CCN(C2CC(=O)N(CCc3ccccc3)C2=O)CC1` (stereo not given): 10.4%; for `CCOc1ccc(C(=O)Nc2ccc3c(c2)OCCO3)cc1`: -31.1%. For `COCCN=c1scc(-c2ccccc2)n1/N=C/c1c[nH]c2ccccc12`, the inhibition is 38.5%. The same measure for `COc1ccc(C(=O)/C=C/C(=O)N(Cc2ccc(F)cc2)C(C(=O)NC2CCCCC2)c2ccncc2)c(O)c1` (stereo not given): 6.8%; for `O=C(NC1CC2CCCC(C1)N2Cc1ccccc1)c1ccc([N+](=O)[O-])cc1` (stereo not given): 29.6% [at 20 µM]; for `COc1ccc(C[C@H]2CN3C(=NC[C@@H]3Cc3ccc(O)cc3)N2C[C@H](C)NC(=O)c2ccc(C)c(Br)c2)cc1`: 15.3%.

`CCOC(=O)N1CCN(C(=O)COc2cccc3c2CCN(Cc2cccc(C)c2)C3=O)CC1`: the inhibition is 8%. As to `CCc1ccc(CN2CCC(C(=O)Nc3cccc(-c4nnc(C)s4)c3)CC2)o1`, the inhibition was -24.6%. For `COc1ccc(OC)c(N2C(N)=C(C#N)C(c3ccc(OC)c(O)c3)C3=C2CC(C)(C)CC3=O)c1` (stereo not given), the inhibition was 16.3%. With `Cc1ccc(N=Nc2ccc(O)c3ncccc23)cc1`, the inhibition is -2.4%. Under `COc1cc(NC(=O)CN2C(=O)CN(C)C2=O)c(C)cc1[N+](=O)[O-]` stands -7.1%; under `CCc1cc2c(=O)[nH]c(-c3ccccn3)nc2s1`, 104% (active). The same measure for `CC(C)Oc1ccc(N2CC(C(=O)Nc3ccccn3)CC2=O)cc1` (stereo not given): 19.8% [at 20 µM]; for `COc1cc(OC)c(OC)cc1/C=N/NC(=S)NCC1CCCO1` (stereo not given): 1.1%.

Take `COc1ccc(NC(=O)CSc2nnnn2-c2ccc(OC)cc2)cc1`: the inhibition is -1.3%. For `Nc1nc(NC(=O)c2cccs2)nn1-c1ccccc1`, the inhibition is -23%.

With `O=S(=O)(Nc1cccc2ccccc12)c1cccs1`, the inhibition was 2.3%. Take `Oc1csc(Cc2nc(-c3ccc4ccccc4c3)cs2)n1`: the inhibition was 22.5%. With `COc1ccc(-c2c(C)[nH]n3c(=O)c(Cc4ccccc4)c(C)nc23)cc1`, the inhibition is -5.1%. The same measure for `O=C(Cn1cnc2c(cnn2-c2ccccc2)c1=O)N1CCCc2ccccc21`: -16.3%; for `Cc1ccc(Cc2cnc(N3C(=N)SC(C)C3=O)s2)cc1` (stereo not given): 88.5% (active); for `O=C(Nc1cccc2c1CCCC2)c1cc([N+](=O)[O-])cc([N+](=O)[O-])c1`: -11.2%. Under `CCOC(=O)C1=C(CSc2nc(-c3ccncc3)ccc2C#N)OC(N)=C(C#N)C1c1ccc(OC)cc1` (stereo not given) stands -4.9%; under `O=C1/C(=C/c2cccnc2)SC(=S)N1c1ccc(O)cc1`, 30.3%; under `CCCc1ccc2oc(C(=O)N(C)CCn3ccnc3C)c(C)c2c1`, -19.1% [at 20 µM]. For the compound `O=S(=O)(Nc1ccccc1O)c1cccc2cccnc12`, the inhibition is 9.3%. The same measure for `NNC(=O)c1ccc(CSc2cccc3cccnc23)cc1`: -21.6%; for `Nc1cc(S(=O)(=O)Nc2cc(Cl)ccc2Cl)ccc1N1CCOCC1`: 6.9%. Under `O=C(Nc1ccc(S(=O)(=O)Nc2ncccn2)cc1)c1ccc(S(=O)(=O)N2CCCC2)cc1` stands 34.1%; under `CN(NC(=O)COc1ccccc1)c1ccccc1`, 5.9%; under `C/C(=N\Nc1nc(-c2ccccn2)nc2ccccc12)c1ccc(F)cc1`, 31.6%.

Regarding `Cc1csc(NC(=O)Nc2cccc(Cl)c2)n1`, the inhibition was -9.6%. As for `O=C(Nc1nnc(-c2ccc3c(c2)OCCO3)o1)c1ccc(Cc2ccccc2)cc1`, the inhibition was 51.8% (active). Under `COc1cc2c(cc1OC)CN(C(=O)CCNS(=O)(=O)c1ccccc1F)CC2` stands 5.3%; under `CCCCN1C(=O)/C(=C/C=C2\N(C)c3ccccc3C2(C)C)SC1=S`, 6.8%. The same measure for `CC(=O)NC(=S)Nc1cccc([N+](=O)[O-])c1`: 30.8%; for `CN(C)S(=O)(=O)c1cccc(N=c2scc(-c3ccc4c(c3)NC(=O)CO4)n2CC2CCCO2)c1` (stereo not given): -17.4%; for `N=C1C(c2nc3ccccc3s2)=C(O)CN1CCCO`: 5.8%.

With `O=C(O)/C(=C/c1ccco1)c1ccccc1`, the inhibition was -9.6%. With `O=C(NNC1=Nc2ccccc2SC1)c1ccc(F)cc1`, the inhibition was 30.4%.

`O=[N+]([O-])c1ccc(Nc2ccccc2O)c2nonc12`: the inhibition was 10.2% [at 20 µM]. Turning to `COc1ccc(SCC(=O)c2cc(C)c(OC(=S)N(C)C)c(C)c2)cc1`, the inhibition was -46.3%.

Consider `Oc1c(N=Nc2ccc(F)cc2)ccc2ccccc12`, for which the inhibition is 7.2% [at 20 µM]. Under `COc1ccc(S(=O)(=O)N2CCN(c3ccccn3)CC2)cc1[N+](=O)[O-]` stands 5.2%; under `CC(/C=C\c1cccnc1)=C/C(=O)O`, -0.4% and 17.9%. In the case of `O=C(c1cccs1)N(C(=O)c1cccs1)c1ccc(Br)cn1`, the inhibition was -21.5%. The same measure for `Clc1ccc(SCc2cn3cccnc3n2)cc1`: -15.8%. For the compound `CCC(C)(C)NC(=O)C1CCN(c2nc(OC)nc(OC)n2)CC1`, the inhibition is -16.1%. Regarding `Cc1[nH]oc(=O)c1N=Nc1ccccc1`, the inhibition was -11%. Under `Cc1cc([N+](=O)[O-])nn1CC(=O)NCCc1c[nH]c2ccccc12` stands 4.9%; under `O=C(O)CCC(=O)N1N=C(c2cccs2)CC1c1cccc([N+](=O)[O-])c1` (stereo not given), -24.4% [at 20 µM]; under `CNC(=O)CSc1nc2ccccc2c(=O)n1-c1cc(OC)ccc1OC`, 0.7%. Consider `CCCC(=O)OCCNc1cc(Sc2nc3ccccc3[nH]2)c2nonc2c1[N+](=O)[O-]`, for which the inhibition was 49.9%.

As to `O=[N+]([O-])c1c(Nc2cccc(O)c2)cc(Cl)c2nonc12`, the inhibition was 114% [at 20 µM] (active).

Regarding `O=C(N/N=C/c1ccoc1)c1cc(Br)ccc1O`, the inhibition is -13.2%. `N/C(=N\OC(=O)c1ccc2c(c1)OCO2)c1cccnc1`: the inhibition is -2.2% [at 20 µM]. Under `CC1=NN(c2ccccc2)C(=O)/C1=C/C=C/c1ccccc1` stands -38.6%.
